Source: PubChem BioAssay (several laboratories)
Hits are enriched below; roughly 4.1% of the tested compounds scored in any of these assays.
UGM FP inh: blocks M. tuberculosis UGM enzyme. P9WIQ1. purified UGM, fluorescence polarization probe displacement. inhibition, % at 10 µM. hit rate 0.06% among 320,000; in the data active means inhibition above about 10%, passing the limit was not always enough
RecA splice inh: inhibitors of M. tuberculosis RecA intein splicing | P9WHJ3 | cell-free RecA intein splicing, fluorescence | inhibition, % (concentration not given with the values) | hit rate 0.75% among 290,000 | AID 2221; in the data active means inhibition above about 30%;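 further: 0% = vehicle wells and 100% = reference inhibitor control wells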
Rv3671c protease: Rv3671c (M. tuberculosis) protease inhibition | hit rate 0.048% among 320,000 | inhibition, % at 5.96 µM; in the data active means inhibition above about 38%;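 further: extracellular domain of Rv3671c used as enzyme; 0% = enzyme with DMSO and 100% = no enzyme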
Target sequence (P9WHR9 whole entry, looked up, the tested form may be a part): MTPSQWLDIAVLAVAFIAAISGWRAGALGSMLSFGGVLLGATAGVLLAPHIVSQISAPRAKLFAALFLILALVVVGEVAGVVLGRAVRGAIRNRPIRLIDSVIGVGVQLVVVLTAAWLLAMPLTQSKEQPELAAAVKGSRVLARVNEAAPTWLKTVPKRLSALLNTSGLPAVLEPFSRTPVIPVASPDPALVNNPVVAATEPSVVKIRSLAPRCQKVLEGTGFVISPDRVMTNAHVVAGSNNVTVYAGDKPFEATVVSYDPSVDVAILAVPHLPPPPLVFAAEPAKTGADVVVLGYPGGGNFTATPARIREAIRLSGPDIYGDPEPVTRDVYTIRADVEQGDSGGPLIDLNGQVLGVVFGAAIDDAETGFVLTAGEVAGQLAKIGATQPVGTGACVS
GDH-TPI counter: counter-screen for M. tuberculosis FBA inhibitors: GDH-TPI coupled enzymes. GDH-TPI coupled enzyme counterscreen, NADH absorbance. inhibition, % at 4.8 µM. hit rate 1.2% among 360,000. AID 588335; in the data active means inhibition above about 30%;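 further: 0% = DMSO wells and 100% = wells lacking the enzyme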
Mtb FBA inh: Mtb fructose-bisphosphate aldolase inhibition; inhibition, % at 1 µM; AID 588726; purified M. tuberculosis FBA, fluorescence read-out; P9WQA3; hit rate 2.3% among 360,000; in the data active means inhibition above about 27%;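 further: 0% = vehicle and 100% = reference inhibitor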
Vc quorum ag: induces V. cholerae light production without autoinducers; V. cholerae BH1578 lux reporter, luminescence, 6 h; activation, % at 18.7 µM; hit rate 0.16% among 350,000; AID 588436; in the data active means activation mostly above about 9.7%, no sharp cut-off
Active calls of the source: *; i = inactive; / = no result given; + = active, no number.

SMILES	UGM FP inh	RecA splice inh	Rv3671c protease	GDH-TPI counter	Mtb FBA inh	Vc quorum ag
CN(C)c1ccc(C2Nc3ccccc3C(=O)N2CCN2CCNC2=O)cc1 (centres undefined)	3	0	4	7	5	0
O=C1CCCCC1(c1ccccc1)c1ccccc1	/	/	/	1	-2	-7
CC12CCC(C(=O)N(CSC(=S)N/N=C\c3ccccc3)C1=O)C2(C)C (centres undefined)	-1	-3	7	42*	5	6
Cc1cc([N+](=O)[O-])nn1Cc1ccc(C(=O)N/N=C/c2ccc(N(C)C)cc2)cc1	3	4	3	40*	-6	-1
O=[N+]([O-])c1ccc(Cl)c(NC2=NCCCCC2)c1	0	10	-1	0	-2	0
O=C1CCCC/C1=C\Nc1ccc(O)cc1	4	-62	-19	33*	2	0
Cc1ccc(NC(=O)CN(C)C(=O)c2cc(-c3cccs3)nn2-c2ccccc2)cc1	-1	/	-15	-1	2	i
CCN1CCN(C(=O)c2cc(-c3ccc(Cl)s3)nc3ccccc23)CC1	/	-4	/	21	118*	0
CCCS(=O)(=O)NC(=O)C1(C)CCN(C(=O)c2c(C)noc2C)C1 (centres undefined)	/	/	/	1	0	0
COC(=O)CCCCCN1C(=O)/C(=C\c2ccncc2)SC1=S	-5	34*	2	15	8	-1
CCN(CC(=O)Nc1ccc(NC(C)=O)cc1)C(=O)/C=C/c1ccc(C)o1	3	/	9	35*	1	i
O=C(N/N=C/C(Cl)=C/c1ccc([N+](=O)[O-])cc1)C(=O)Nc1cccc(C(=O)O)c1	3	5	-10	37*	-2	i
COc1ccc(Cl)cc1NC(=O)CN(C)C(=O)c1ccc2c(c1)CC(c1ccccc1)OC2=O (centres undefined)	1	/	-17	2	-2	2
O=C(COc1ccc(Cl)cc1)NCCCNC(=O)c1ccncc1	-1	2	3	-2	1	0
O=C(c1cc(=O)[nH]c2ccccc12)N1CCN(c2ccc([N+](=O)[O-])cc2)CC1	2	-2	-1	35*	-7	0
O=c1cc(-c2ccccc2)[nH]n2cnnc12	-2	-2	-24	10	1	0
Cc1c(CC(=O)NCCCC(=O)O)c(=O)oc2cc3c(cc12)CCC(C)(C)O3	-3	0	-7	26	+	i
CCOc1ccc2nc(SCC(=O)NCc3ccc(OC)c(OC)c3)[nH]c2c1	-3	/	-7	1	-2	i
N#C/C(=C(/O)CSc1ccccc1C(=O)O)c1nc2ccccc2s1	14*	-6	0	73*	-4	0
N#C/C(=C\c1ccc[nH]1)C(=O)NC1CC1	-5	-1	7	32*	-4	2
CCOCCCNC(=O)c1cccs1	-2	-1	-1	-1	1	1
COc1cc(N2CCCC2)c(OC)cc1/C=C(/C#N)c1ccc(Br)cc1	55*	0	0	-8	-1	0
CN(C)CCNC(=O)c1cccc2ccc(-c3ccc(-c4ccccc4)cc3)nc12	/	/	/	10	58*	i
CC1(C)CC(=O)C2=C(C1)NC(Nc1nc3ccccc3o1)=NC2c1ccccn1 (centres undefined)	1	-4	4	44*	-2	i
CCOC(=O)[C@H]1[C@H]2COc3ccc(Cl)cc3[C@@H]2N2C(=O)c3ccccc3NC(=O)[C@@]12C	0	/	-25	2	-1	-1
SMILES	UGM FP inh	RecA splice inh	Rv3671c protease	GDH-TPI counter	Mtb FBA inh	Vc quorum ag
CCN(CC)CCNC(=O)CSc1c2c(nc3cc(Cl)ccc13)CCCC2	2	35*	-10	14	-2	0
Cc1ccc(NC(=O)CN2C(=O)N/C(=C/c3ccc(C)s3)C2=O)cc1	0	-10	-33	32*	-1	i
O=C(c1ccc(N2CCN(C(=O)c3ccc(F)c(F)c3)CC2)cc1)c1cccc(F)c1	1	3	0	32*	-1	-1
COc1cc(C2c3c([nH]c(=O)[nH]c3=O)Nc3ccc4ccccc4c32)ccc1O (centres undefined)	2	/	12	6	9	0
O=[N+]([O-])c1ccccc1S(=O)(=O)Nc1ccc(S(=O)(=O)N2CCCC2)cc1	3	/	-2	-4	2	2
COc1cccc(-c2c(NC(=O)c3ccco3)oc3ccc(Cl)cc3c2=O)c1	4	-4	-2	36*	0	1
Cc1cccc(-n2c(N)c(C(=O)NCCN3CCOCC3)c3nc4ccccc4nc32)c1	0	-316	-5	/	/	/
CCOC(=O)N1CCN(C(=O)c2ccc3c(c2)N(Cc2ccccc2)CCS3)CC1	-1	6	7	5	11	0
COc1ccc(S(=O)(=O)N2CCC(C(=O)N[C@@H](C)C(=O)NCc3ccco3)CC2)cc1	/	/	/	-1	1	0
